Holding throughout (experiment): thermal shift delta Tm vs DMSO control; higher = stronger stabilization (binding)
Holding throughout (conditions): 12.5 µM; protein concentration 2 µM

One experiment concerns LOC_OS02G45750-cb003. In outline:
(§1)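 Purified, E. coli-expressed rice kinase domain constructs were tested by differential scanning fluorimetry in 96-well plates: 19.5 μl of 2 μM kinase in 100 mM potassium phosphate pH 7.5, 150 mM NaCl, 10% glycerol, 5 × SYPRO Orange, plus compound in DMSO. Fluorescence was read from 25°C to 95°C at 0.05°C/s. Melting temperatures came from Boltzmann fits, and the shift is the triplicate mean relative to protein with DMSO alone.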

Another experiment has as its system LOC_OS02G54510-cb004. In outline: as §1
A further experiment has as its system LOC_OS03G04050-cb001. The procedure, abridged: as §1
A further experiment has as its system LOC_OS03G12390-cb001. The procedure, abridged: as §1
In another experiment the test system is LOC_OS03G27990-cb004. The procedure, abridged: as §1
For the next experiment, the system named is LOC_OS03G50450-cb001. In outline:
as §1

For another experiment, the system named is LOC_OS03G50810-cb003. The procedure, abridged:
as §1

Another experiment deals with LOC_OS04G35114-cb001. In outline: as §1
In another experiment the test system is T1, LOC_OS04G38480-cb003.
T1 sequence (whole entry): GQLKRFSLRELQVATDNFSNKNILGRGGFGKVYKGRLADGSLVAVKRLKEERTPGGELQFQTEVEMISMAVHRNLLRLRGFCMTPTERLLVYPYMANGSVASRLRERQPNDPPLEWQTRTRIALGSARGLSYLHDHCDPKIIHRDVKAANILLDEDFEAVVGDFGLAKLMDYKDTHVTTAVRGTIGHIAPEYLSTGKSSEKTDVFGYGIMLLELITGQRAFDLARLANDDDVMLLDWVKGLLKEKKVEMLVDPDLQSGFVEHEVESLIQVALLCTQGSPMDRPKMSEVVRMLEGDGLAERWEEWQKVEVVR
The procedure, abridged: as §1

A further experiment relates to T2, LOC_OS04G41100-cb001.
T2 sequence (whole entry): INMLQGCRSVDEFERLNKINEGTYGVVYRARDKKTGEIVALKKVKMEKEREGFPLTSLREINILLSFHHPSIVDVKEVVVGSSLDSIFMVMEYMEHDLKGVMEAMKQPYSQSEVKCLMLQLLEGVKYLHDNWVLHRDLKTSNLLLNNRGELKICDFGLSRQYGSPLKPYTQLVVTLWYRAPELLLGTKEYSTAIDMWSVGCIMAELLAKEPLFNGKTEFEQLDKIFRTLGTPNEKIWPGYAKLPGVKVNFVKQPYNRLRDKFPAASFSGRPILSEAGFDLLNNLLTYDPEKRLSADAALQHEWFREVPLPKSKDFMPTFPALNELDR
In outline:
as §1

The next experiment relates to LOC_OS04G57630-cb004. In outline:
as §1

A further experiment has as its system LOC_OS05G07850-cb002. The procedure, abridged:
as §1

Another experiment concerns LOC_OS05G16824-cb004. The procedure, abridged:
as §1

In the next experiment the test system is LOC_OS05G28520-cb001. In outline: as §1
In another experiment the test system is LOC_OS05G30820-cb001. In outline: as §1
Another experiment relates to LOC_OS05G43570-cb004. In outline:
as §1

Another experiment has as its system LOC_OS06G16330-cb003. The procedure, abridged:
as §1

In a further experiment the test system is T3, LOC_OS06G22820-cb001.
T3 sequence (whole entry): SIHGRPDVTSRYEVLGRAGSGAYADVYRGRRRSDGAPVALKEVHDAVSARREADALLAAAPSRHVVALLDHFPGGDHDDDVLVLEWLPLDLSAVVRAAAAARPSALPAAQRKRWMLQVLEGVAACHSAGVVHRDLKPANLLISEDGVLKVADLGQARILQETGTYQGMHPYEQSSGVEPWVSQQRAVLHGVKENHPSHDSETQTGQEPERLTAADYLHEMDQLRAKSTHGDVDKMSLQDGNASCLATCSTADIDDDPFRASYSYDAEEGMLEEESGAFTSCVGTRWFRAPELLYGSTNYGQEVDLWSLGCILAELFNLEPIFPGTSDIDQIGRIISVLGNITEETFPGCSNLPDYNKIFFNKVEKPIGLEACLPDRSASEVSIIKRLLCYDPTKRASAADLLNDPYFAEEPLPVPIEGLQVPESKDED
In outline:
as §1

The next experiment deals with LOC_OS07G06570-cb004. The procedure, abridged: as §1
In a further experiment the test system is LOC_OS07G07230-cb001. The procedure, abridged: as §1

The text below walks through data of the supplement of paper PMC9694430.

Chain of LOC_OS06G16330-cb003 (as listed by the source): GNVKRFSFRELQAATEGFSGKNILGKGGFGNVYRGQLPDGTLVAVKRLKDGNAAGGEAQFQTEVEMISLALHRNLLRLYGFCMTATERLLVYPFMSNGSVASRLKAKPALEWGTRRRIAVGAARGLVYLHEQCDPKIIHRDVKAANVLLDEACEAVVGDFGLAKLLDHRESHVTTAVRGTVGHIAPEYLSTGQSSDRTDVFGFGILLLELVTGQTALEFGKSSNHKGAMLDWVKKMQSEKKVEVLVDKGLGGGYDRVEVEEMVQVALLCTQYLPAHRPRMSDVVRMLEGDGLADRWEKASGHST

Turning to `COc1cc(Nc2ncc(F)c(Nc3ccc4c(n3)NC(=O)C(C)(C)O4)n2)cc(OC)c1OC` [R406 (free base)], the “thermal shift delta Tm” value with LOC_OS02G45750-cb003 is 4.87 °C; in the experiment with LOC_OS02G54510-cb004, 3.74 °C; in the experiment with LOC_OS03G04050-cb001, 0.5 °C; in the experiment with LOC_OS03G12390-cb001, 7.52 °C; in the experiment with LOC_OS03G27990-cb004, 1.81 °C; with LOC_OS03G50450-cb001, 8.85 °C. For the same molecule, the “thermal shift delta Tm” value was 4.46 °C in the experiment on LOC_OS03G50810-cb003; 2.9 °C in the experiment on LOC_OS04G35114-cb001; 4.51 °C in the experiment on LOC_OS04G38480-cb003; 1.22 °C in the experiment with LOC_OS04G41100-cb001; 2.15 °C in the experiment with LOC_OS04G57630-cb004; 13 °C in the experiment with LOC_OS05G07850-cb002. The “thermal shift delta Tm” value in the experiment on LOC_OS05G16824-cb004 was 12.6 °C; with LOC_OS05G28520-cb001 it was 0.85 °C; with LOC_OS05G30820-cb001, 1.44 °C; in the experiment on LOC_OS05G43570-cb004, 0.79 °C; with LOC_OS06G16330-cb003 it was 14.8 °C; in the experiment with LOC_OS06G22820-cb001, 0.44 °C. Further, the “thermal shift delta Tm” value in the experiment on LOC_OS07G06570-cb004 is 0.75 °C; in the experiment with LOC_OS07G07230-cb001, -0.18 °C.
In the case of `CS(=O)(=O)N1CCc2c(-c3cnc(N)nc3)nc(N3CCOCC3)nc21`, the “thermal shift delta Tm” value in the experiment on LOC_OS02G45750-cb003 was found to be 1.16 °C; in the experiment with LOC_OS02G54510-cb004 it was 0.52 °C; with LOC_OS03G04050-cb001, 0.13 °C; in the experiment on LOC_OS03G12390-cb001 it was 0.72 °C; in the experiment on LOC_OS03G27990-cb004 it was 0.23 °C; in the experiment on LOC_OS03G50450-cb001, 0.77 °C. For the same molecule, the “thermal shift delta Tm” value in the experiment on LOC_OS03G50810-cb003 is 0.53 °C; in the experiment on LOC_OS04G35114-cb001, 0.89 °C; in the experiment with LOC_OS04G38480-cb003, 1.31 °C; with LOC_OS04G41100-cb001, 0.14 °C; with LOC_OS04G57630-cb004, 0.4 °C; in the experiment with LOC_OS05G07850-cb002 it was 2.27 °C. Also, the “thermal shift delta Tm” value is 0.4 °C with LOC_OS05G16824-cb004; 0.43 °C with LOC_OS05G28520-cb001; 0.79 °C with LOC_OS05G30820-cb001; 0.7 °C in the experiment on LOC_OS05G43570-cb004; 0.69 °C in the experiment on LOC_OS06G16330-cb003; 0.66 °C with LOC_OS06G22820-cb001. Besides, the “thermal shift delta Tm” value was 0.72 °C in the experiment with LOC_OS07G06570-cb004 and -0.05 °C in the experiment with LOC_OS07G07230-cb001.
In the case of `O=C1Nc2ccccc2/C1=C1/Nc2ccccc2C1=O` [Indirubin], the “thermal shift delta Tm” value with LOC_OS02G45750-cb003 came out at 2.07 °C; with LOC_OS02G54510-cb004, 0.45 °C; in the experiment with LOC_OS03G04050-cb001 it was 0.62 °C; in the experiment on LOC_OS03G12390-cb001, 0.59 °C; with LOC_OS03G27990-cb004, 0.23 °C; with LOC_OS03G50450-cb001, 0.08 °C. Also, the “thermal shift delta Tm” value with LOC_OS03G50810-cb003 stood at 1.48 °C; in the experiment with LOC_OS04G35114-cb001, 3.86 °C; in the experiment with LOC_OS04G38480-cb003, 0.97 °C; in the experiment with LOC_OS04G41100-cb001, 0.98 °C; with LOC_OS04G57630-cb004, 0.28 °C; in the experiment with LOC_OS05G07850-cb002, 5.1 °C. The “thermal shift delta Tm” value in the experiment on LOC_OS05G16824-cb004 is -2.11 °C; with LOC_OS05G28520-cb001, 0.79 °C; in the experiment on LOC_OS05G30820-cb001 it was 1.11 °C; in the experiment with LOC_OS05G43570-cb004, 0.4 °C; in the experiment with LOC_OS06G16330-cb003, 0.35 °C; with LOC_OS06G22820-cb001, 0.47 °C. Further, the “thermal shift delta Tm” value with LOC_OS07G06570-cb004 turned out to be 1.39 °C; in the experiment with LOC_OS07G07230-cb001, 0.66 °C.
`COc1cc2ncnc(Oc3ccc(CC(=O)Nc4cnn(C(C)C)c4)cc3)c2cc1OC`: the “thermal shift delta Tm” value came out at 0.54 °C with LOC_OS02G45750-cb003; 0.74 °C in the experiment with LOC_OS02G54510-cb004; 0.53 °C in the experiment on LOC_OS03G04050-cb001; 0.37 °C with LOC_OS03G12390-cb001; 0.19 °C in the experiment with LOC_OS03G27990-cb004; 0.01 °C in the experiment on LOC_OS03G50450-cb001. For the same molecule, the “thermal shift delta Tm” value in the experiment on LOC_OS03G50810-cb003 amounted to 0.5 °C; in the experiment with LOC_OS04G35114-cb001, 2.1 °C; in the experiment on LOC_OS04G38480-cb003 it was 1.49 °C; with LOC_OS04G41100-cb001, 0.32 °C; in the experiment with LOC_OS04G57630-cb004, 1.78 °C; in the experiment with LOC_OS05G07850-cb002 it was 8.95 °C. Further, the “thermal shift delta Tm” value is 0.86 °C with LOC_OS05G16824-cb004; 0.43 °C in the experiment on LOC_OS05G28520-cb001; 0.37 °C with LOC_OS05G30820-cb001; -0.02 °C in the experiment with LOC_OS05G43570-cb004; 0.82 °C with LOC_OS06G16330-cb003; 0.41 °C in the experiment on LOC_OS06G22820-cb001. In addition, the “thermal shift delta Tm” value with LOC_OS07G06570-cb004 amounted to 1.54 °C; with LOC_OS07G07230-cb001 it was 0.45 °C.
